In all, about 3,600 compounds went through this assay and about 100 (2.8%) were called active.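 Rule for the calls: active = inhibition above 30% at one or more concentrations, seen consistently on every test date; inconclusive = results that disagree between repeat test dates; inactive = the rest.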 Only a sample is shown.

Consider 66 compounds from PubChem BioAssay AID1117362 (Southern Research Institute, 2015).

A short description of the assay: GST-antibody interaction or FRET quenching – biochemical, TR-FRET, artefact control for Vif-APOBEC3G degradation inhibitor project, dose response (AID 1117362).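 Note: biotinylated GST protein used in place of GST-Vif 1-94 and biotin-A3G peptide; detects fluorescence quenchers or blockers of GST binding to anti-GST antibody.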 The settings on record: TR-FRET counter screen, biotin-GST/anti-GST signal; series mostly up to 100 µM.
In the case of `CCCCC(=O)NC(=S)Nc1cc(C(=O)O)ccc1Cl`, the IC50 result is “inactive”. In the case of `Cc1nn(-c2ccccc2)c2sc(C(=O)N3CCc4ccccc4C3)cc12`, the IC50 result was “inactive”. The same measure for `CCN(C(=O)c1coc(=O)c(Br)c1)c1ccc2c(c1)OCO2`: “inactive”; for `O=[N+]([O-])c1cc(CN2CCOCC2)c2cccnc2c1O`: “inactive”; for `CC(=O)c1cccc(NC(=O)CN2C(=O)NC3(CCCCCCC3)C2=O)c1`: “inactive”. On to `Cc1ccc(N2C(=O)/C(=C\c3ccco3)SC2=S)cc1`, for which the IC50 result was “inactive”. On to `CCCCn1c(=NC(=O)c2cccnc2)c(C#N)cc2c(=O)n3cccc(C)c3nc21`, for which the IC50 result was “inactive”. As for `COC(=O)CSc1nnc(CNC(=O)Cc2ccccc2)n1C`, the IC50 entry was “inactive”.

With `CCOc1ccc(-n2c(Cc3cc(=O)[nH]c(=O)[nH]3)nnc2SCC(N)=O)cc1`, the IC50 result is “inactive”. In the case of `CCc1ccc(CC)c(S(=O)(=O)Nc2ccc(C(=O)O)c(O)c2)c1`, the IC50 result was “inactive”. For `CCOC(=O)C1CCN(C(c2cccs2)c2sc3nc(C)nn3c2O)CC1` (stereo unspecified) the value was “inactive”; for `O=C(Nc1ccn(-c2ccccc2)n1)c1ccccc1Br`, “inactive”; for `O=C(O)Cc1ccc(N=Nc2c(O)c(C(=O)O)cc3ccccc23)cc1`, “inactive”.

For the compound `CC1CCCN(C(=O)CN2CCN(C(=O)c3ccco3)CC2)C1` (stereo unspecified), the IC50 result was “inactive”. Regarding `N#C/C(=C\c1ccc([N+](=O)[O-])o1)C(=O)Nc1ccc(F)cc1`, the IC50 result is “inactive”. For `O=C(O)C1Nc2c(Cl)cc(Cl)c(Cl)c2C2C=CCC12` (stereo unspecified), the IC50 result was “inactive”.

For the compound `COc1ccc(Nc2ccc(OC)cc2)cc1`, the IC50 entry was “inactive”.

With `CC1(c2ccc3noc(-c4ccccc4)c3c2)OCCO1`, the IC50 entry is “inactive”. Consider `Cc1cc(C)nc(N2CCC(C(=O)O)CC2)n1`, for which the IC50 result was “inactive”. For `O=C(OC1CCCCC1)c1ccc2c(c1)C1C=CCC1C(C(=O)O)N2` (stereo unspecified) the value was “inactive”; for `O=C(c1cc2n(n1)C(C(F)(F)F)CC(c1ccco1)N2)N1CCc2ccccc2C1` (stereo unspecified), “inactive”; for `O=C(/C=C/c1ccco1)NC(=S)Nc1ccccc1N1CCOCC1`, “inactive”. As for `C=CCOC(=O)C1=C(C)NC(SCC(=O)Nc2ccccc2)=C(C#N)C1c1ccco1` (stereo unspecified), the IC50 entry was “inactive”. For `Cc1nc2cc(N=NC3=C(O)CCCC3=O)ccc2s1` the value was “inactive”. Regarding `C=CCn1c(COc2ccc(F)cc2)nnc1SCC(=O)NC(=O)NCc1ccco1`, the IC50 entry was “inactive”. For the compound `CCOC(=O)C1CCCN(C(=O)c2ccc(CNc3c(N4CCC(C)CC4)c(=O)c3=O)cc2)C1` (stereo unspecified), the IC50 result was “inactive”. As to `COCCCNC(=O)/C(C#N)=C/c1ccc(OCC(=O)O)c(OC)c1`, the IC50 entry is “inactive”.

For `O=C1CC(Nc2ccc(N3CCOCC3)cc2)C(=O)N1c1ccccc1F` (stereo unspecified), the IC50 result is “inactive”. In the case of `Cc1ccc(/C=C/C(=O)Nc2cccc(S(=O)(=O)N3CCOCC3)c2)o1`, the IC50 result was “inactive”. Turning to `O=C(O)/C(=C/c1ccco1)NC(=O)c1ccccc1`, the IC50 entry is “inactive”.

On to `CCOc1ccc(NCC2CCOC(C)(C)C2)cc1` (stereo unspecified), for which the IC50 result is “inactive”. The same measure for `CCOc1ccc(-n2c(Cc3cc(=O)[nH]c(=O)[nH]3)nnc2SCC(=O)NC2CCCC2)cc1`: “inactive”; for `Cc1oc(-c2ccc(Cl)cc2)cc1-c1nn2c(-c3ccoc3C)nnc2s1`: “inactive”; for `CCc1cc(=O)n2[nH]c(C)c(-c3ccccc3OC)c2n1`: “inactive”. Regarding `O=C(NC1CCC(C(=O)O)CC1)OCc1ccccc1` (stereo unspecified), the IC50 result is “inactive”.

As for `S=c1[nH]nc(COc2ccc3c(c2)OCO3)n1-c1ccccc1`, the IC50 result was “inactive”. The same measure for `CCc1ccccc1NC(=O)c1cccc(NC(=O)/C=C/c2ccco2)c1`: “inactive”; for `c1cn2cc(CSC3CCCCC3)nc2s1`: “inactive”; for `Cc1cc(C(=O)CSc2nnc(-c3ccccc3)n2Cc2ccc3c(c2)OCO3)c(C)n1C`: “inactive”. Consider `COc1ccc(-n2c(Cc3cccn3C)nnc2SCC(N)=O)cc1`, for which the IC50 result is “inactive”. Consider `C[c-]1[c-](C)[c-](C)[c-](C)[c-]1C.[Fe].c1cc2nccc(N3CCCC3)[c-]2c1` (stereo unspecified), for which the IC50 is 28 µM (active).

On to `COC(=O)C(C)Sc1nnc(Cc2cc(=O)[nH]c(=O)[nH]2)n1-c1cc(C)ccc1C` (stereo unspecified), for which the IC50 result is “inactive”. Turning to `C=CCn1c(O)c(C(CC)=NCCN2CCOCC2)c(=O)[nH]c1=O`, the IC50 entry is “inactive”. For the compound `CC(C)c1ccc(/C=C/C(=O)N2CCc3ccccc3C2)cc1`, the IC50 entry was “inactive”.

Turning to `CCc1ccc2nc(N3CCN(C)CC3)c(C#N)cc2c1`, the IC50 entry was “inactive”. For the compound `CC/C(=C\C(=O)c1ccncc1)Nc1ccc(O)cc1`, the IC50 result is “inactive”. As to `O=C1NC(c2ccc(Br)cc2)=N/C1=C/c1ccco1`, the IC50 entry was “inactive”. With `O=C1NC(=S)N/C1=C/c1ccc(-c2c(Br)cc([N+](=O)[O-])cc2Br)o1`, the IC50 entry is “inactive”. Regarding `FC(F)(F)c1cc(-c2ccco2)nc(NCc2cccnc2)n1`, the IC50 result was “inactive”. In the case of `COCCNc1nnc(SC(C)C(=O)Nc2ccc(-c3nc4ccc(C)cc4s3)cc2)s1` (stereo unspecified), the IC50 entry was “inactive”.

As for `CC1(C)OC(=O)C(=C2CCCN2)C(=O)O1`, the IC50 result is “inactive”. For `O=C(O)CCCCC1CCSS1` (stereo unspecified), the IC50 result was “inactive”. For the compound `CCC(C)(C)n1nnnc1C(c1ccc2ncccc2c1)N1CCN(c2ccc(O)cc2)CC1` (stereo unspecified), the IC50 entry is “inactive”. Turning to `COC(=O)c1ccc(C)c(NC(=O)CCSc2ccccc2)c1`, the IC50 entry is “inactive”. As to `O=C(Nc1ccc(F)cc1)C(c1ccccc1)N1CCN(S(=O)(=O)c2ccc3ccccc3c2)CC1` (stereo unspecified), the IC50 entry is “inactive”. On to `CCC(=O)N1N=C(c2ccc(NS(C)(=O)=O)cc2)CC1c1ccc(C)cc1` (stereo unspecified), for which the IC50 result is “inactive”.

For the compound `COc1ccc(NC(=O)/C(C#N)=C\c2ccc(Br)o2)cc1`, the IC50 result was “inactive”.

As for `Cc1ccc(C(=O)Nc2ccc(O)c(C(=O)O)c2)o1`, the IC50 entry was “inactive”. In the case of `COC(=O)c1ccc(COc2ccccc2/C=C(\C#N)C(=O)Nc2c(C)cc(C)cc2C)cc1`, the IC50 entry is “inactive”. Consider `Cc1cc(C(=O)CSc2nnc(-c3ccco3)o2)c(C)n1Cc1ccco1`, for which the IC50 result is “inactive”. For the compound `COC(=O)\C(C(C)=O)=C(/C=C/C=C/C=C/N(C)C)N(C)C`, the IC50 result is “inactive”. On to `O=C1C2C3CCCC3=C3CCCC3C2C(=O)N1c1ccccc1` (stereo unspecified), for which the IC50 result is “inactive”. The same measure for `CCN1CCN(C2=NC(=O)/C(=C/c3ccc(C)o3)S2)CC1`: “inactive”; for `Cc1cc(C(=O)COC(=O)c2cc(O)c3ccccc3c2O)c(C)n1CC1CCCO1` (stereo unspecified): “inactive”.

On to `COc1cccc(-n2c(Cc3cc(=O)[nH]c(=O)[nH]3)nnc2SCC(=O)NC2CCCC2)c1`, for which the IC50 result was “inactive”.

`O=C(Cc1ccccc1)NC(Nc1ccccc1)C(Cl)(Cl)Cl` (stereo unspecified): the IC50 entry was “inactive”.
